Source: PubChem BioAssay (NCATS)
Results filed as inconclusive are left out. Unmarked numbers belong to inactive results. The source made the active and inactive calls. Calls come from the whole dose curve; as a rule, active = well fitted cell-killing curve with a large enough effect; inconclusive = small, poorly fitted or top-dose-only effect; inactive = flat fitted curve, though single readings scatter. Peptide text beside a SMILES is read from it.

test: Cell Viability - LYMP2-008 (AID 980); conditions: LYMP2-008 lymphoblastoid cell viability, qHTS; series mostly up to 92.2 µM; activity change, negative = cytotoxicity: at the top concentration; note: nearly all actives have a fitted effect of over 60% in size
Text: NIH Chemical Genomics Center [NCGC]
NIH Molecular Libraries Screening Centers Network [MLSCN]
National Institutes of Environmental Health Sciences [NIEHS]
National Toxicology Program [NTP]
We have developed a 1536-well cell-based assay for quantitative high throughput screening (qHTS) against a number of cell lines to determine in vitro cytotoxicity of small molecules. This particular assay uses a human lymphoblastoid cell line (LYMP2-008) purchased from Coriell Institute for Medical Research.
NCGC Assay Protocol Summary:
The CellTiter-Glo luminescent cell viability assay (Promega) is a homogeneous method to measure the number of viable cells in culture. The end point readout of this assay is based on quantitation of intracellular ATP, an indicator of metabolic activity, using the luciferase reaction. Luciferase catalyzes the oxidation of beetle Luciferin to oxyluciferin and light in the presence of ATP. The luminescent signal is proportional to amount of ATP present.
Using the CellTiter-Glo luminescent cell viability assay, the amount of cellular ATP was measured in the lymphoblastoid cell line with complete culture medium following compound treatment for 24 hours. The assay was performed in opaque white Kalypsys 1536-well plates. In the screen, tetraoctylammonium bromide was used as positive control. Library compounds were measured for their ability to cause acute toxicity in the cell line, as reflected by a decrease in intracellular ATP levels, in a concentration-dependent manner. […] AC50 values were determined from concentration-response data modeled with the standard Hill equation.
qHTS protocol for CellTiter Glo lymphoblastoid cellular assay
[Step] [Parameter] [Value] [Description]
1. Reagent; 5 uL; 2500 lymphoblastoid cells/well
2. Time; 5 hr; 37 C incubation
4. Controls; 23 nL; Tetraoctylammonium bromide 6.4pM to 92 uM
5. Time; 24 hr; 37 C incubation
6. Reagent; 5 uL; CellTiter Glo reagent
7. Time; 30 min; Room Temperature
8. Detection; Luminescence; Viewlux plate reader
Keywords: cell viability, cytotoxicity, lymphoblastoid cell line, luminescence, NTPHTS, NTPHTS_NCGC, NIEHS, DSSTox, MLSMR, MLSCN, NIH Roadmap, qHTS, NCGC
% is set by controls: 0 for no effect and ±100 for the full control effect; potency is the fitted concentration of half-maximal effect.

Row | SMILES | activity change, negative = cytotoxicity | Potency
1 | Nc1ccc(S(N)(=O)=O)cc1 | -1.25% | 
2 | COC(=O)[C@H](Cc1ccccc1)NC(=O)[C@@H](N)CC(=O)O (H-Asp-Phe-OMe) | -2.28% | 
3 | CS(=O)(=O)OCCCCOS(C)(=O)=O |  | inactive
4 | c1ccc2[nH]c(-c3cscn3)nc2c1 | -20.8% | 
5 | CCCCC(CC)COC(=O)C(C#N)=C(c1ccccc1)c1ccccc1 (stereo unspecified) | -17.6% | 
6 | CN(C)c1ccc2nc3ccc(=[N+](C)C)cc-3sc2c1 |  | 3.16 µM (active)
7 | CC(=O)Nc1ccc(O)cc1 | -12.5% | 
8 | CCCc1cc(=O)[nH]c(=S)[nH]1 | 1.12% | 
9 | COc1c2occc2cc2ccc(=O)oc12 | -21.6% | 
10 | NS(=O)(=O)c1cc(C(=O)O)c(NCc2ccco2)cc1Cl | -9.33% | 
11 | Cc1ccc(C)c(OCCCC(C)(C)C(=O)O)c1 | -12.3% | 
